Screening data from PubChem.
An excerpt weighted towards active compounds, which were near 0.83% of everything screened.
Pf gamet viab: late stage P. falciparum gametocyte viability inhibitors, primary screen, ATP luminescence, HTS; P. falciparum stage V gametocytes, 24 h; inhibition, % at 10.9 µM; 0.065% of 150,000 active; AID 743093, 2013;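 active = inhibition above the mean plus 3 SD of compounds within the control limits, set per campaign, cut at about 38% in these data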;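 note: 0% = DMSO wells and 100% = medium only without gametocytes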
S1P3 antag: S1P3 receptor antagonists, primary screen, cell-based. 0.27% of 170,000 active. CHO S1P3 NFAT-BLA reporter, FRET fluorescence, antagonist mode. AID 485, 2006. inhibition, % at 4.98 µM;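 active = inhibition above the plate cutoff, the mean inhibition of test wells on that plate plus 3 SD, cut at about 28% in these data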;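 note: cells challenged with S1P at its EC80 of 0.8 µM; blue over green emission ratio from cleaved BLA substrate after 4 h stimulation; 0% = S1P-stimulated wells and 100% = unstimulated DMSO-only wells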
Target sequence (Q99500 whole entry, looked up): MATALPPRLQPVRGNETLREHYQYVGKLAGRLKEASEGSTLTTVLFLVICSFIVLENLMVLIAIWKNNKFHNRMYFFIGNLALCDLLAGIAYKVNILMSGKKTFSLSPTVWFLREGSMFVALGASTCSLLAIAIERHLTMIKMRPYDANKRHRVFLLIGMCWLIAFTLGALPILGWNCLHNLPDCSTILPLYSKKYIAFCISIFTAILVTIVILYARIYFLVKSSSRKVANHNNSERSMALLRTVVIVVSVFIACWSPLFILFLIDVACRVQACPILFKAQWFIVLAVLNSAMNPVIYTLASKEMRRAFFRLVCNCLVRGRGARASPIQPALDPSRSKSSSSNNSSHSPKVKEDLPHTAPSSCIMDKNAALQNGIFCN
S1P4 antag: S1P4 receptor antagonists, primary screen, cell-based | Sphingosine 1-phosphate receptor 4 (Homo sapiens), O95977 | S1P4-expressing cells, antagonist mode, reporter read-out | inhibition, % at 4.98 µM | 0.26% of 220,000 active | AID 1510, 2009; in the data active = inhibition above about 29%;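 note: 0% = wells stimulated with agonist and 100% = vehicle wells without agonist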
S1P4 ag: S1P4 receptor agonists, primary screen, cell-based; Sphingosine 1-phosphate receptor 4 (Homo sapiens), O95977; S1P4-expressing cell line, agonist reporter assay; activation, % at 4.98 µM; 0.35% of 220,000 active; in the data active = activation above about 11%;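 note: 0% = DMSO vehicle and 100% = reference agonist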
Hsp70 activator: Hsp70 transcriptional activators, primary screen, cell-based, HeLa, Hsp70 promoter luciferase, luminescence, 10 µM; HeLa Hsp70 promoter luciferase reporter; scaled: vehicle 0, proteasome-inhibitor control 100%; activation, % at 10 µM; 0.04% of 200,000 active;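 active = activation above the mean across all tested compounds plus 3 SD, cutoff set per campaign, cut at about 5.5% in these data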;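 note: 100% = MG132 at 30 µM as the positive control and 0% = DMSO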
S1P4 antag cf: S1P4 receptor antagonists, human, confirmation, cell-based; AID 1524, 2009; inhibition, % at 4.98 µM; shares compounds with S1P4 antag; S1P4-expressing cell line, antagonist mode, reporter read-out; 71% of 520 active; in the data active = inhibition above about 30%
S1P1 antag: S1P1 receptor antagonists, human, counter-screen for S1P4 antagonist project, cell-based; inhibition, % at 4.98 µM; 37% of 520 active; shares compounds with S1P4 antag; cell-based S1P1 antagonist counterscreen, inhibition; in the data active = inhibition above about 40%;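 note: receptor stimulated with S1P near its EC80; 0% = agonist stimulated wells and 100% = vehicle only wells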
Starred values were filed as active, the others as inactive; . = no result given.

SMILES	Pf gamet viab	S1P3 antag	S1P4 antag	S1P4 ag	Hsp70 activator	S1P4 antag cf	S1P1 antag
COc1ccc(C)cc1NC(=O)c1ccc([N+](=O)[O-])cc1[N+](=O)[O-]	-0.9	-8.4	-13.2	0.0	0.0	.	.
S=c1[nH]nc(-c2cc(-c3ccccc3)n[nH]2)n1/N=C/C(Br)=C/c1ccccc1	12.0	-3.7	34.8*	-0.2	.	66.2*	24.2
COc1cccc(OC)c1C(=O)Nn1c(C2CCC2)nc2ccccc2c1=O	-11.5	0.2	-24.6	0.2	-0.4	.	.
Cc1cc2oc(C(=O)Nc3c(C)n(C)n(-c4ccccc4)c3=O)c(C)c2cc1C	-7.2	-4.3	30.2*	-0.3	-0.4	61.1*	47.7*
COc1ccc2cc(/C=N/NC(=O)CN(c3ccccc3OC)S(=O)(=O)c3ccccc3)c(Cl)nc2c1	-7.1	.	.	.	.	.	.
CCOC(=O)C(C)Oc1cccc2c(=O)n(CC(=O)NCCc3ccccc3)ccc12 (configuration not stated)	-3.9	19.2	-15.9	1.2	.	.	.
COc1ccc(Cl)c(OC)c1C(=O)NC(=O)Nc1c(F)cc(F)cc1F	-1.7	-7.9	-5.6	-2.3	.	.	.
O=c1/c(=C/c2ccc([N+](=O)[O-])cc2)sc2n1CCCN=2	-1.4	.	34.0*	-0.3	-0.1	21.9	31.0
CC1=NNC(=O)/C1=C\c1cn(-c2ccccc2)nc1-c1ccccc1	-0.5	-2.8	35.6*	1.7	4.5	116.4*	55.3*
CCOc1cc(C(N)=O)cc(Br)c1OCc1ccccc1	6.5	0.9	6.8	-0.1	-0.4	.	.
Nc1nc(Nc2ccc(Cl)cc2)c(NC=O)c(=O)[nH]1	1.0	.	.	.	.	.	.
CCCN(CCC)CC(O)Cn1cc(/C=C/C(=O)c2cccs2)c2ccccc21 (configuration not stated)	-39.6	8.3	34.3*	2.0	-0.4	58.6*	74.5*
Clc1nc(CN2CCCCC2)nc2sc3c(c12)CCC3	.	-13.2	-3.4	-0.2	0.0	.	.
CS(=O)(=O)c1ncc(Cl)c(C(=O)Nc2ccc(N3CCOCC3)cc2)n1	.	7.8	30.9*	-2.9	-0.2	98.4*	80.8*
N#CC(C#N)=C1C=CC=CN1/C(=C\c1ccco1)C(=O)c1ccccc1	2.9	-7.0	66.2*	-1.0	0.9	116.5*	119.1*
CCN(CC)c1ccc(/C=c2\sc3nc4ccccc4n3c2=O)c(O)c1	-12.4	15.3	37.4*	5.5	-0.5	22.1	-25.1
Cc1onc(-c2ccccc2)c1C(=O)Nc1nnc(-c2ccncc2)s1	16.7	6.3	51.4*	-2.6	0.2	63.0*	5.1
CCN(CC)c1ccc(/C=N/Nc2nc3ccccc3[nH]2)cc1	-1.7	11.0	36.9*	0.2	4.1	109.5*	81.0*
CN(C)c1ccc(/C=C/c2ccc3ccccc3[n+]2C)cc1	23.4	15.0	-40.1	-1.8	-0.3	.	.
COc1ccc(-c2ccnc3nc(Sc4ncc(C(F)(F)F)cc4Cl)nn23)cc1	.	.	60.6*	-1.1	-0.2	1.0	21.2
CN1CCN(S(=O)(=O)c2ccc(NC(=S)NC(=O)c3ccccc3)cc2)CC1	8.4	.	-1.7	0.6	0.2	.	.
COc1ccc(NC(=O)CSc2cc(C)ccc2C)cn1	-11.7	1.3	18.9	0.8	-0.2	.	.
O=c1ccnc(SCCc2ccc([N+](=O)[O-])cc2)[nH]1	14.8	.	.	.	.	.	.
CCC(C)C(=O)N1CCc2cc(-c3csc(N)n3)ccc21 (configuration not stated)	-10.2	-2.5	40.9*	-0.7	0.1	5.3	52.5*
COc1ccccc1C(=O)OCc1nc(N)nc(Nc2ccccc2C)n1	2.1	-0.6	107.0*	0.9	-0.1	-10.9	0.5
SMILES	Pf gamet viab	S1P3 antag	S1P4 antag	S1P4 ag	Hsp70 activator	S1P4 antag cf	S1P1 antag
CCOc1ccc(CN2CCN(CC(O)Cn3c4ccccc4c4ccccc43)CC2)cc1 (configuration not stated)	-17.1	-0.2	42.3*	-0.5	-0.5	71.0*	82.9*
O=[N+]([O-])c1cc(S(=O)(=O)C(F)(F)F)ccc1Sc1nc2ccccc2[nH]1	-5.5	.	33.1*	-0.7	0.0	109.7*	1.3
Cc1cccc(N=C2NC(=O)/C(=C/c3cccn3C)S2)c1C	-19.0	22.9	35.7*	1.1	.	16.5	13.9
COc1ccc(CCNC(=O)CCSc2nc(-c3ccco3)cc(C(F)(F)F)n2)cc1	.	-4.9	-20.2	-2.7	0.4	.	.
Cc1cccnc1NC(=O)NC(=O)c1ccc(C(C)(C)C)s1	3.2	2.1	-0.5	0.6	.	.	.
Cc1nc2ccc(NC(=O)c3nn(CC(C)C)c(=O)c4ccccc34)cc2s1	9.0	-12.8	40.0*	-1.9	-0.4	45.5*	23.3
Cc1nc2c(=O)n(C)c(=O)n(C)c2nc1Cl	2.9	2.5	49.0*	-0.1	-0.1	93.9*	50.5*
Cc1c(NC(=O)c2cc(-n3cnnc3)ccc2Cl)cccc1-c1nc2ccccc2s1	12.6	.	-10.3	-1.3	1.0	.	.
Fc1ccc(Cn2c(-c3cscn3)nc3ccccc32)c(Cl)c1	.	.	15.3	0.7	-0.2	.	.
COCCCN1CCN(C2Cc3ccccc3Sc3ccc(Cl)cc32)CC1 (configuration not stated)	.	-21.8	29.1*	0.4	-0.2	-2.7	0.1
Cn1c(=O)c2nc(NCc3ccccc3)cnc2n(C)c1=O	6.5	27.9	7.8	0.6	0.0	.	.
CCOC(=O)Cc1csc(NC(=O)CC)n1	.	-7.1	-11.1	1.1	-0.1	.	.
O=C1CCN(C(=O)c2cccs2)c2ccccc21	-16.0	5.0	-5.1	-0.1	-0.1	.	.
CC(=O)Nc1ccc(/C=N/Nc2nc3ccccc3[nH]2)cc1	6.7	-9.2	-6.7	1.0	-0.2	.	.
Cc1cnc(NC(=O)c2nn(C)cc2[N+](=O)[O-])s1	-15.7	-6.8	22.2	-1.1	-0.2	.	.
Cc1cc(Oc2ccc(=O)n(C)n2)nc(SCCOc2ccccc2)n1	-4.0	-9.1	3.4	-0.4	.	.	.
CN1C(=O)/C(=C\C(=O)c2cccs2)c2ccccc21	-8.4	-19.2	39.7*	-0.7	-0.1	97.3*	45.2*
CCOC(=O)COc1ccc(/C=C/[N+](=O)[O-])c(OCC(=O)OCC)c1	.	.	29.6*	-3.5	-0.4	116.0*	82.6*
O=C(Nc1ccc(F)cc1)c1nn(-c2ccccc2)c(=O)cc1Cl	16.7	-7.9	45.5*	-3.0	0.4	74.7*	71.0*
O=C(Cn1ncc(Cl)c(Cl)c1=O)N1CCN(S(=O)(=O)c2ccc3ccccc3c2)CC1	-30.3	0.4	40.5*	-5.3	1.0	115.8*	68.9*
O=C(CCC(=O)Nc1ccccc1)NNS(=O)(=O)c1ccccc1[N+](=O)[O-]	.	-14.3	4.2	-0.1	0.1	.	.
